# Measured values as given in the supplement of paper PMC7411054.
# Structures can show the parent of a compound that is named as a salt.
# How the values were obtained:
# Details in all cases: treatment time: 24 h
# HepG2-ACTB-RAB5A [1] = assay: lowest phenotypically active concentration; higher = less potent
# Procedure, shortened: (§1)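 Four wells per concentration (0.3, 1, 3 or 9 µM) were treated for 24 h in each of fifteen gene-edited reporter lines from A549, HepG2 and WPMY1 cells, then imaged live. After normalising live-cell features to solvent control wells, deviation was defined as ≥3 of 4 wells lying past the 95th percentile of control Euclidean distances. Reproducibility was defined as a median replicate Pearson correlation above the 95th percentile of non-replicates. Both had to hold for phenotypic activity.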
# HepG2-CANX-COX4 [2] = assay: as above
# Procedure, shortened: as §1
# HepG2-GM130-SQSTM1 [3] = assay: as above
# Procedure, shortened: as §1
# WPMY1-GM130-SQSTM1 [4] = assay: as above
# Procedure, shortened: as §1
# WPMY1-TP53BP1-CLTA [5] = assay: as above
# Procedure, shortened: as §1
# A549-ACTB-RAB5A = assay: phenotypically active (imaging signature differs from DMSO and reproducible) at any of 0.3-9 uM (binary (1 = active, 0 = inactive)); higher = active
# Procedure, shortened: as §1
# A549-CANX-COX4 = assay: as above
# Procedure, shortened: as §1
# A549-GM130-SQSTM1 = assay: as above
# Procedure, shortened: as §1
# A549-TP53BP1-CLTA = assay: as above
# Procedure, shortened: as §1
# A549-TUBA1B-RELA = assay: as above
# Procedure, shortened: as §1
# HepG2-ACTB-RAB5A [6] = assay: as above
# Procedure, shortened: as §1
# HepG2-CANX-COX4 [7] = assay: as above
# Procedure, shortened: as §1
# HepG2-GM130-SQSTM1 [8] = assay: as above
# Procedure, shortened: as §1
# HepG2-TP53BP1-CLTA = assay: as above
# Procedure, shortened: as §1
# HepG2-TUBA1B-RELA = assay: as above
# Procedure, shortened: as §1
# WPMY1-ACTB-RAB5A = assay: as above
# Procedure, shortened: as §1
# WPMY1-CANX-COX4 = assay: as above
# Procedure, shortened: as §1
# WPMY1-GM130-SQSTM1 [9] = assay: as above
# Procedure, shortened: as §1
# WPMY1-TP53BP1-CLTA [10] = assay: as above
# Procedure, shortened: as §1
# WPMY1-TUBA1B-RELA = assay: as above
# Procedure, shortened: as §1
SMILES,lowest phenotypically active concentration (HepG2-ACTB-RAB5A [1]),lowest phenotypically active concentration (HepG2-CANX-COX4 [2]),lowest phenotypically active concentration (HepG2-GM130-SQSTM1 [3]),lowest phenotypically active concentration (WPMY1-GM130-SQSTM1 [4]),lowest phenotypically active concentration (WPMY1-TP53BP1-CLTA [5]),phenotypically active (A549-ACTB-RAB5A),phenotypically active (A549-CANX-COX4),phenotypically active (A549-GM130-SQSTM1),phenotypically active (A549-TP53BP1-CLTA),phenotypically active (A549-TUBA1B-RELA),phenotypically active (HepG2-ACTB-RAB5A [6]),phenotypically active (HepG2-CANX-COX4 [7]),phenotypically active (HepG2-GM130-SQSTM1 [8]),phenotypically active (HepG2-TP53BP1-CLTA),phenotypically active (HepG2-TUBA1B-RELA),phenotypically active (WPMY1-ACTB-RAB5A),phenotypically active (WPMY1-CANX-COX4),phenotypically active (WPMY1-GM130-SQSTM1 [9]),phenotypically active (WPMY1-TP53BP1-CLTA [10]),phenotypically active (WPMY1-TUBA1B-RELA)
C[C@@H]1O[C@@H](O[C@H]2C[C@@H](O)[C@]3(CO)[C@H]4[C@H](O)C[C@]5(C)[C@@H](C6=CC(=O)OC6)CC[C@]5(O)[C@@H]4CC[C@]3(O)C2)[C@H](O)[C@H](O)[C@H]1O [Strophantine octahydrate],≤ 0.3 µM,≤ 0.3 µM,≤ 0.3 µM,≤ 0.3 µM,≤ 0.3 µM,1 (active),1 (active),1 (active),1 (active),1 (active),1 (active),1 (active),1 (active),1 (active),1 (active),1 (active),1 (active),1 (active),1 (active),1 (active)
CC[C@@H](C)C(=O)O[C@H]1[C@H](O)[C@H]2[C@@H](CN3C[C@@H](C)CC[C@H]3[C@@]2(C)O)C2C[C@]34O[C@]5(O)[C@@H](OC(=O)[C@](C)(O)CC)CC[C@@]3(C)[C@@H]5[C@@H](OC(C)=O)[C@@H](OC(C)=O)[C@H]4[C@@]21O (stereo partly specified) [Protoveratrine A],–,–,–,–,–,0 (inactive),0 (inactive),1 (active),0 (inactive),0 (inactive),0 (inactive),0 (inactive),0 (inactive),0 (inactive),0 (inactive),0 (inactive),0 (inactive),0 (inactive),0 (inactive),0 (inactive)
C[C@@]12C(=O)OC(=O)[C@]1(C)[C@H]1CC[C@@H]2O1 [Cantharidin],3 µM,9 µM,9 µM,3 µM,3 µM,1 (active),1 (active),1 (active),1 (active),0 (inactive),1 (active),1 (active),1 (active),1 (active),1 (active),1 (active),1 (active),1 (active),1 (active),1 (active)
COC(=O)[C@@]1(O)C[C@H]2O[C@]1(C)n1c3ccccc3c3c4c(c5c6ccccc6n2c5c31)C(=O)NC4,≤ 0.3 µM,≤ 0.3 µM,≤ 0.3 µM,≤ 0.3 µM,≤ 0.3 µM,1 (active),1 (active),1 (active),1 (active),1 (active),1 (active),1 (active),1 (active),1 (active),1 (active),1 (active),1 (active),1 (active),1 (active),1 (active)
CC(C)(O)[C@H]1O[C@H]2CC[C@@]3(C)[C@@](O)(CC[C@H]4Cc5c([nH]c6ccccc56)[C@@]43C)C2=CC1=O [paxilline],9 µM,–,–,9 µM,9 µM,1 (active),0 (inactive),0 (inactive),0 (inactive),0 (inactive),1 (active),0 (inactive),0 (inactive),1 (active),0 (inactive),0 (inactive),0 (inactive),1 (active),1 (active),0 (inactive)
COc1ccc2c(c[n+](C)c3c4cc5c(cc4ccc23)OCO5)c1OC [Chelerythrine chloride],–,–,–,–,9 µM,1 (active),0 (inactive),0 (inactive),1 (active),0 (inactive),0 (inactive),0 (inactive),0 (inactive),1 (active),0 (inactive),0 (inactive),0 (inactive),0 (inactive),1 (active),0 (inactive)
CN1[C@@H]2CC[C@H]1C[C@@H](OC(=O)[C@H](CO)c1ccccc1)C2 [Hyoscyamine (L)],–,–,–,–,–,0 (inactive),0 (inactive),0 (inactive),–,0 (inactive),0 (inactive),0 (inactive),0 (inactive),–,0 (inactive),0 (inactive),0 (inactive),0 (inactive),–,0 (inactive)
C/C=C(/C)C(=O)O[C@H]1CC[C@@]2(C)[C@@H]3CC[C@H]4[C@]5(O)C[C@H](O)[C@@]6(O)[C@@H](CN7C[C@@H](C)CC[C@H]7[C@@]6(C)O)[C@]5(O)C[C@@]42O[C@]13O [Veratrine],–,–,–,–,–,0 (inactive),0 (inactive),0 (inactive),0 (inactive),0 (inactive),0 (inactive),0 (inactive),0 (inactive),0 (inactive),1 (active),0 (inactive),0 (inactive),0 (inactive),0 (inactive),0 (inactive)
C[C@]1(C(=O)O)CCC[C@]2(C)c3cc(O)ccc3CC[C@@H]12 [Podocarpic acid],–,–,–,–,–,–,0 (inactive),–,0 (inactive),–,0 (inactive),0 (inactive),0 (inactive),0 (inactive),0 (inactive),0 (inactive),0 (inactive),0 (inactive),0 (inactive),0 (inactive)
C[C@]12CC[C@H](O)C[C@H]1CC[C@@H]1[C@@H]2CC[C@]2(C)[C@@H](C3=CC(=O)OC3)CC[C@]12O [Digitoxigenin],≤ 0.3 µM,≤ 0.3 µM,≤ 0.3 µM,1 µM,≤ 0.3 µM,–,1 (active),–,1 (active),–,1 (active),1 (active),1 (active),1 (active),1 (active),1 (active),1 (active),1 (active),1 (active),1 (active)
CCC(=O)C(CC(C)N(C)C)(c1ccccc1)c1ccccc1 (stereo unspecified) [methadone],–,–,–,–,–,0 (inactive),0 (inactive),0 (inactive),–,0 (inactive),0 (inactive),0 (inactive),0 (inactive),–,0 (inactive),0 (inactive),0 (inactive),0 (inactive),–,0 (inactive)
CN1C(=O)CN=C(c2ccccc2)c2cc(Cl)ccc21 [diazepam],9 µM,–,–,–,–,0 (inactive),0 (inactive),0 (inactive),0 (inactive),0 (inactive),1 (active),0 (inactive),0 (inactive),0 (inactive),0 (inactive),0 (inactive),0 (inactive),0 (inactive),0 (inactive),0 (inactive)
C[C@@H]1NCCc2cc(O)c(O)cc21 [Salsolinol hydrobromide],–,–,–,9 µM,–,0 (inactive),0 (inactive),0 (inactive),0 (inactive),0 (inactive),0 (inactive),0 (inactive),0 (inactive),0 (inactive),0 (inactive),0 (inactive),0 (inactive),1 (active),0 (inactive),0 (inactive)
O=C1CCCN1CC#CCN1CCCC1 [Oxotremorine sesquifumarate],–,–,–,–,–,–,0 (inactive),–,0 (inactive),–,0 (inactive),0 (inactive),0 (inactive),0 (inactive),0 (inactive),0 (inactive),0 (inactive),0 (inactive),0 (inactive),0 (inactive)
C[C@H](N)Cc1ccccc1 [dextroamphetamine],–,–,–,–,–,1 (active),0 (inactive),1 (active),–,1 (active),0 (inactive),0 (inactive),0 (inactive),–,0 (inactive),0 (inactive),0 (inactive),0 (inactive),–,0 (inactive)
C[C@@H]1C[C@@H]([C@H](O)CC2CC(=O)NC(=O)C2)C(=O)[C@@H](C)C1 [Cycloheximide],≤ 0.3 µM,≤ 0.3 µM,≤ 0.3 µM,≤ 0.3 µM,≤ 0.3 µM,–,1 (active),–,1 (active),–,1 (active),1 (active),1 (active),1 (active),1 (active),1 (active),1 (active),1 (active),1 (active),1 (active)
O=C1NC(=S)N(c2cccc(Br)c2)C(=O)/C1=C/c1ccco1,–,9 µM,9 µM,3 µM,9 µM,0 (inactive),0 (inactive),0 (inactive),0 (inactive),1 (active),0 (inactive),1 (active),1 (active),0 (inactive),1 (active),1 (active),1 (active),1 (active),1 (active),1 (active)
CN1C[C@H](CO)C=C2c3cccc4[nH]cc(c34)C[C@H]21 [Lysergol],–,–,–,9 µM,–,0 (inactive),0 (inactive),0 (inactive),0 (inactive),0 (inactive),0 (inactive),0 (inactive),0 (inactive),0 (inactive),0 (inactive),0 (inactive),0 (inactive),1 (active),0 (inactive),0 (inactive)
O=P1(N(CCCl)CCCl)NCCCO1 (stereo unspecified) [cyclophosphamide],–,–,–,–,–,–,0 (inactive),–,0 (inactive),–,0 (inactive),0 (inactive),0 (inactive),0 (inactive),0 (inactive),0 (inactive),0 (inactive),0 (inactive),0 (inactive),0 (inactive)
CC(C)(C)c1cc(C=C(C#N)C#N)cc(Br)c1O,–,–,–,–,–,0 (inactive),0 (inactive),1 (active),0 (inactive),0 (inactive),0 (inactive),0 (inactive),0 (inactive),0 (inactive),0 (inactive),0 (inactive),0 (inactive),0 (inactive),0 (inactive),0 (inactive)
"Cc1c(C(=O)c2cccc3ccccc23)c2cccc3c2n1[C@H](CN1CCOCC1)CO3 [WIN 55,212-2 mesylate]",–,–,9 µM,9 µM,9 µM,0 (inactive),0 (inactive),1 (active),0 (inactive),0 (inactive),0 (inactive),0 (inactive),1 (active),0 (inactive),0 (inactive),1 (active),1 (active),1 (active),1 (active),0 (inactive)
N#Cc1c(Oc2cccc(OS(=O)(=O)CCCC(F)(F)F)c2)cccc1C(F)(F)F,–,–,9 µM,–,–,0 (inactive),0 (inactive),0 (inactive),0 (inactive),0 (inactive),0 (inactive),0 (inactive),1 (active),0 (inactive),0 (inactive),0 (inactive),0 (inactive),0 (inactive),0 (inactive),0 (inactive)
C=C1C/C(=C\C)C(=O)O[C@@H]2CCN3CC=C(COC(=O)[C@]1(C)O)[C@H]23 [Seneciphylline],–,–,–,–,–,0 (inactive),0 (inactive),0 (inactive),0 (inactive),0 (inactive),0 (inactive),0 (inactive),0 (inactive),1 (active),0 (inactive),0 (inactive),0 (inactive),0 (inactive),0 (inactive),0 (inactive)
